# In PubChem BioAssay:
# Active and inactive are the calls of the source. Unless noted, how the calls were made is not given here.
# Legend:
# [1] = compound effects on lung adenocarcinoma cell viability – A549, calcein-AM fluorescence, 48 h, basal, profiling panel (AID 1162); conditions: higher = more signal; further: test concentration not given here
# [2] = compound effects on differentiated 3T3-L1 adipocyte viability – cell-based, 3T3-L1 adipocytes, calcein-AM fluorescence, 48 h, basal, profiling panel (AID 1163); conditions: 3T3-L1 adipocytes viability, higher = more signal; further: test concentration not given here
# [3] = compound effects on hepatocellular carcinoma cell viability – HepG2, calcein-AM fluorescence, 48 h, basal, profiling panel (AID 1164); conditions: higher = more signal; further: test concentration not given here
# [4] = compound effects on multiple myeloma cell viability – MM1S, calcein-AM fluorescence, 48 h, basal, profiling panel (AID 1165); conditions: higher = more signal; further: test concentration not given here
# [5] = calcein-AM signal in unstimulated myeloma cells – cell-based, calcein-AM fluorescence, 48 h, PK04 Diversity Set, profiling panel (AID 1166); conditions: RPMI8226 myeloma viability, higher = more signal;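 further: cells grown under basal conditions without added stimulus; test concentration not given here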
# [6] = JC-1 mitochondrial signal, unstimulated HepG2 cells – cell-based, JC-1 fluorescence, 24 h, 100 nL compound, profiling panel (AID 1167); conditions: HepG2 mitochondrial potential, higher = more signal; further: test concentration not given here
# [7] = JC-1 mitochondrial signal, unstimulated adipocytes – cell-based, JC-1 fluorescence, 3T3-L1 adipocytes, 24 h, 100 nL compound, profiling panel (AID 1168); conditions: JC-1 mitochondrial fluorescence, higher = more signal, called active from +8 up or from −8 down; further: test concentration not given here
# [8] = JC-1 mitochondrial signal, unstimulated myeloma cells – cell-based, JC-1 fluorescence, RPMI8226, 24 h, 100 nL compound, profiling panel (AID 1169); conditions: JC-1 mitochondrial potential fluorescence, higher = more signal; further: test concentration not given here
# [9] = JC-1 mitochondrial signal, unstimulated MM1S myeloma – cell-based, JC-1 fluorescence, 24 h, 100 nL compound, profiling panel (AID 1170); conditions: MM1S mitochondrial potential, higher = more signal; further: test concentration not given here
# [10] = resazurin metabolic signal in A549 cells – cell-based, resazurin fluorescence, 24 h, PK04 Diversity Set, profiling panel (AID 1171); conditions: A549 viability, higher = more signal, called active from +8 up or from −8 down; further: test concentration not given here
# [11] = resazurin metabolic signal in HepG2 cells – cell-based, resazurin fluorescence, 24 h, PK04 Diversity Set, profiling panel (AID 1172); conditions: HepG2 viability, higher = more signal; further: test concentration not given here
# [12] = budding yeast growth changes without added modifier – OD600, strain BY4716, 24 h, basal condition, primary screen (AID 1173); conditions: S. cerevisiae BY4716 growth, OD600, 24 h; higher = more signal, called active from +8 up or from −8 down
# [13] = viability profiling in MM1S myeloma cells – cell-based, resazurin fluorescence, basal, 24 h, PK04 Diversity Set, profiling panel (AID 1174); conditions: higher = more signal, called active from +8 up or from −8 down; further: test concentration not given here
# [14] = target: Dihydroorotate dehydrogenase (quinone), mitochondrial (Plasmodium falciparum (isolate 3D7)) (UniProt Q08210); test: inhibition of P. falciparum DHODH – biochemical, C-terminal His tag, absorbance 600 nm, primary screen (AID 1175); conditions: PfDHODH enzyme, DCIP absorbance 600 nm; higher = more signal, called active from +8 up or from −8 down;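 further: recombinant parasite enzyme with a five histidine tag at its C terminus; test concentration not given here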
# [15] = inhibition of PAO1 biofilm formation – strain PAO1, LB-PBS medium, absorbance 600 nm, primary screen (AID 1176); further: test concentration not given here; conditions: P. aeruginosa PAO1 growth/biofilm, A600, 12 h; higher = more signal
# [16] = growth modulation of vineyard yeast isolate – strain RM11-1a, OD600, basal, 24 h, primary screen (AID 1177);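 further: cultures grown under basal conditions with no added stressor; test concentration not given here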; conditions: S. cerevisiae RM11-1a growth, OD600, 24 h; higher = more signal, called active from +8 up or from −8 down
# [17] = growth of efflux-deficient E. coli DRC39 – strain DRC39, OD650, 24 h, E. coli filamentation inducers, primary screen (AID 1178);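 further: growth measured as culture turbidity by optical density at 650 nm; test concentration not given here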; conditions: E. coli DRC39 acrAB, higher = more signal, called active from +8 up or from −8 down
# [18] = growth of efflux-deficient E. coli DRC39 – strain DRC39, OD650, 48 h, E. coli filamentation inducers, primary screen (AID 1179);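 further: screen aims at cell division blockers that make cells filament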; conditions: E. coli DRC39 delta-acrAB growth, higher = more signal, called active from +8 up or from −8 down
# [19] = viability profiling in RPMI8226 myeloma cells – cell-based, resazurin fluorescence, basal, 24 h, PK04 Diversity Set, profiling panel (AID 1180); conditions: higher = more signal;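 further: RPMI8826 multiple myeloma cell line at 5000 cells per well; test concentration not given here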
# [20] = target: E3 ubiquitin-protein ligase XIAP (Homo sapiens) (UniProt P98170); test: small molecules binding XIAP protein – biophysical, small-molecule microarray, fluorescence 635 nm, primary screen (AID 1181); conditions: higher = more signal;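 further: score merges 667 nm emission and signal to noise over triplicate slides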
# E3 ubiquitin-protein ligase XIAP (Homo sapiens), sequence (P98170 whole entry, looked up): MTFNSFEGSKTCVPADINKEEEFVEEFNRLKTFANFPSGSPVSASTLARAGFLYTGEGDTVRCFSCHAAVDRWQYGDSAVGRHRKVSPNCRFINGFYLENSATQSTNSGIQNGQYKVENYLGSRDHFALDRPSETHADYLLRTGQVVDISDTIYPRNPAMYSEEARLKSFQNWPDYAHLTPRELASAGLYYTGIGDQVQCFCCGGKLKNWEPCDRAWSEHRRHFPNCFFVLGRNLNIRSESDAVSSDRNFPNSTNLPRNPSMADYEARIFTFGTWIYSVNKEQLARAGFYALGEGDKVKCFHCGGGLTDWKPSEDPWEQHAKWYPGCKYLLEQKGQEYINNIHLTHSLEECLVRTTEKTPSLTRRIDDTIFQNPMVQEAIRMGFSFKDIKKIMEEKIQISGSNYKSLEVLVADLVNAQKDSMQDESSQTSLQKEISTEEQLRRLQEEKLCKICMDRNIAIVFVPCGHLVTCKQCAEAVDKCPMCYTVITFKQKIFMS
# Dihydroorotate dehydrogenase (quinone), mitochondrial (Plasmodium falciparum (isolate 3D7)), sequence (Q08210 whole entry, looked up): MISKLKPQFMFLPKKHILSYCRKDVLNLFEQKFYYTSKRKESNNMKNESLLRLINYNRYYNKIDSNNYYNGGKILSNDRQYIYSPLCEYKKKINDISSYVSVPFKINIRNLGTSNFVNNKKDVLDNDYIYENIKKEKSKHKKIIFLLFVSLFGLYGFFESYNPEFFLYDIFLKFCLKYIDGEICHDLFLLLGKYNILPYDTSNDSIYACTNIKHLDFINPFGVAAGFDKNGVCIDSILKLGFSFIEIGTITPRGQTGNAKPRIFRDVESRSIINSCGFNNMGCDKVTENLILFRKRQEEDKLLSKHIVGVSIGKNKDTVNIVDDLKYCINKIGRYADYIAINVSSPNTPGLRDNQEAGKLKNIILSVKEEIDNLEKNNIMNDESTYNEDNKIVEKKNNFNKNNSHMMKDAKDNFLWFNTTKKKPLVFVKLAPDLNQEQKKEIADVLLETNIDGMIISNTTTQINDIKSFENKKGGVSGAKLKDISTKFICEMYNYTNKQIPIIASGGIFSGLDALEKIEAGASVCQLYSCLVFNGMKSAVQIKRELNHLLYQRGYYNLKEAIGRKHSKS
SMILES,z-score [1],z-score [2],z-score [3],z-score [4],z-score [5],z-score [6],z-score [7],z-score [8],z-score [9],z-score [10],z-score [11],z-score [12],z-score [13],composite z-score [14],z-score [15],z-score [16],z-score [17],z-score [18],z-score [19],composite z-score [20]
O=C(CS)NCCCCCNC(=O)[C@@H]1C[C@@H]2C(=O)N3CCC[C@H]3C(=O)N2[C@@H]1c1cccc(OCCO)c1,-0.174,0.195,0.451,-0.304,-0.799,0.266,0.0369 (inactive),-0.00798,0.305,-0.61 (inactive),-0.514,0.196 (inactive),-0.374 (inactive),-1.8 (inactive),0.711 (inactive),0.119 (inactive),-0.277 (inactive),-0.141 (inactive),-0.664,0.122
CCOC(=O)C1=CC[C@@H](c2ccc(OCc3ccccc3)c(OC)c2)N(S(=O)(=O)c2ccc(C)cc2)[C@H]1c1ccc(SC)cc1,-0.568,0.211,0.355,-0.821,-0.906,1.37,-1.14 (inactive),0.419,-0.598,1.33 (inactive),0.579,0.49 (inactive),-0.107 (inactive),-0.322 (inactive),1.64 (inactive),-0.759 (inactive),-0.286 (inactive),-0.361 (inactive),-0.455,0.307
COc1cc2c(cc1O)C(C)N(Cc1ccc([N+](=O)[O-])o1)CC2 (stereo not given),0.687,0.831,-0.963,-1.21,-0.867,-2.09,-0.741 (inactive),0.105,-0.208,-0.0799 (inactive),-0.11,-0.942 (inactive),-0.653 (inactive),-0.749 (inactive),-0.103 (inactive),-0.74 (inactive),-1.04 (inactive),-0.679 (inactive),-0.396,-0.127
O=C1c2ccccc2[C@](Cc2ccccc2I)(C(=O)NCC(F)(F)F)[C@H](c2ccc(CO)cc2)N1C1CCCCC1,1.77,0.515,1.02,-1.75,-3.92,1.3,0.238 (inactive),-0.434,0.23,-0.0818 (inactive),-0.46,-0.754 (inactive),0.247 (inactive),-1.11 (inactive),0.127 (inactive),0.234 (inactive),0.739 (inactive),0.743 (inactive),-0.581,0.129
CC(C)(C)OC(=O)CC[C@]1(C(=O)NCC(O)CO)N=C(c2ccc(OCCCO)cc2)O[C@H]1c1ccccc1 (stereo not given in full),0.156,0.833,0.135,0.709,0.0887,0.52,-0.24 (inactive),-0.963,0.437,0.489 (inactive),0.309,-1.84 (inactive),1.04 (inactive),-1.89 (inactive),0.882 (inactive),-0.87 (inactive),1.41 (inactive),0.419 (inactive),0.949,-0.0203
[N-]=[N+]=Nc1ccccc1C[C@]1(C(N)=O)N=C(c2ccc(OCCCO)cc2)O[C@H]1c1ccccc1N=[N+]=[N-],-1.47,1.32,-1.84,-2.29,-3.48,-1.04,-0.981 (inactive),-1.21,-0.825,-1.36 (inactive),-0.0314,-2.88 (inactive),-1.55 (inactive),-0.398 (inactive),-0.193 (inactive),-0.315 (inactive),0.892 (inactive),-0.142 (inactive),-1.64,-0.248
C=CC[C@]1(C(=O)NCCN2CCOCC2)N=C(c2ccc(OCCCO)cc2)O[C@H]1c1ccccc1CN=[N+]=[N-],0.779,0.885,0.187,0.81,-0.221,2.76,0.0141 (inactive),-1.08,-0.244,1.2 (inactive),0.735,-1.01 (inactive),0.33 (inactive),0.453 (inactive),-1.17 (inactive),0.724 (inactive),1.31 (inactive),0.351 (inactive),0.485,-0.209
O=C(NCc1ccccc1)[C@@H]1c2ccccc2C(=O)N(Cc2ccccc2C(F)(F)F)[C@H]1c1ccc(CO)cc1,0.369,0.275,1.53,0.0209,-0.133,2.36,-0.182 (inactive),0.744,-0.962,-0.307 (inactive),-0.431,0.036 (inactive),-0.433 (inactive),0.154 (inactive),1.19 (inactive),0.0858 (inactive),0.232 (inactive),0.56 (inactive),-0.137,-0.107
CC(C)[Si](C#C[Si](C(C)C)(C(C)C)C(C)C)(O[C@H](C)c1cn([C@H](CO)Cc2ccccc2)nn1)C(C)C,1.11,-0.355,0.341,-2.37,0.482,0.376,0.727 (inactive),0.362,-0.156,0.637 (inactive),0.967,0.427 (inactive),0.786 (inactive),-0.487 (inactive),1.01 (inactive),-0.504 (inactive),1.17 (inactive),1.19 (inactive),1.04,0.0484
